Marburg entry inh: qHTS for inhibitors of binding or entry into cells for Marburg Virus. Marburg virus pseudotyped entry inhibition, cell reporter. Potency, µM (doses to about 37.8 µM), for the others: at the top dose activity change, negative = inhibition, actives largely listed as inhibitors. AID 540276, 2011. 1.8% of 300,000 active; calls by dose curve; tested in HEK293 cells; further: potency means the concentration at half of the fitted maximal effect; on the % scale 0 is the no-effect control and ±100 the full control effect
HCV inh: qHTS Assay for Inhibitors of Hepatitis C Virus (HCV); Huh7.5.1 HCVcc-Cre infection, luciferase reporter, 44 h; Potency, µM (highest dose often 41.8 µM), without a hit: at the top dose activity change, negative = inhibition, usual class: inhibitors; 3.4% of 340,000 active; AID 651820, 2012; active means well fitted inhibition curve with a large enough effect; inconclusive means small, poorly fitted or top-dose-only effect, or another doubt; inactive means no such curve, though single readings can be large or run the other way; further: potency means the concentration at half of the fitted maximal effect; on the % scale 0 is the no-effect control and ±100 the full control effect
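Luciferase read-out (15 sec integration) after a 15 min room-temperature substrate step quantifies HCVcc-Cre infection. Cells, 1,000 per well, had compound added 4 h post-plating, then virus at ~0.5 moi, and were cultured 44 h.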
Lassa entry inh: qHTS for Inhibitors of binding or entry into cells for Lassa Virus; Lassa virus pseudotype entry inhibition, cell reporter; Potency, µM (titrated, usually from 37.9 µM), for the others: at the highest dose activity change, negative = inhibition, actives largely listed as inhibitors; 1.2% of 300,000 active; AID 540256, 2011; calls by dose curve; tested in HEK293 cells; further: potency means the concentration at half of the fitted maximal effect; on the % scale 0 is the no-effect control and ±100 the full control effect; nearly all actives have a fitted effect of over 50% in size
FMDV antiviral: High Throughput Screening for Foot and Mouth Disease Virus Antivirals; FMDV antiviral cell-based qHTS; Potency, µM (doses to about 57.9 µM), without a hit: top-dose activity change, negative = inhibition, actives largely listed as inhibitors; 1.2% of 410,000 active; AID 1159524, 2015; calls by dose curve; tested in HEK293T cells; further: read-out not given here; potency means the concentration at half of the fitted maximal effect; on the % scale 0 is the no-effect control and ±100 the full control effect; nearly all actives have a fitted effect of over 45% in size
CHX counter: Cycloheximide Counterscreen for Small Molecule Inhibitors of Shiga Toxin; cell reporter, cycloheximide protein synthesis inhibition counterscreen; max response, %; 12% of 300,000 active; AID 2314, 2010; in the data active means max response mostly above about 13%, no sharp cut-off; inactive means mostly below about 14%; further: read at 38.3 µM for the half of the compounds with a filed dose; 0% is about no effect
Shiga inhibitor: A qHTS for Small Molecule Inhibitors of Shiga Toxin. Vero cells, Shiga toxin protein synthesis inhibition reporter. inhibition, % at 38.7 µM. 9.2% of 290,000 active. AID 2315, 2010; in the data active means inhibition mostly above about 28%, no sharp cut-off; inactive means mostly below about 43%; further: 0% is about no effect
* marks the source's active call; other numbers are inactive results; u = inconclusive; x = no result given; [ ] = remark or other dose. This is a sample that favours compounds with a hit; in the whole collection about 13% have one here.

SMILES | Marburg entry inh | HCV inh | Lassa entry inh | FMDV antiviral | CHX counter | Shiga inhibitor
O=C(O)/C=C/C(=O)c1ccc(O)cc1 | 9.2%[46.1 µM] | 11.1% | 0.7% | -14.2% | 1.4 | 27.1
COCCCNC(=O)C1CCN(S(=O)(=O)c2ccc3nc4c(c(C(=O)O)c3c2)CCCCC4)CC1 | x | 9.7% | x | -0.4% | 1.4 | 17.4
O=c1c2c3c(sc2nc2n1CCCS2)CCCC3 | 12.1% | -19.8% | u | 43.7% | 41.8* | 51.8
Cc1ccc(Oc2nc3c(C)cccn3c(=O)c2/C=C(\C#N)C(N)=O)cc1 | -1.8% | -19.4% | u | 17.8µM* | -3.7 | -7.4
Cc1nc(-c2ccccc2)nc2[nH]c(-c3ccccc3)cc(=O)c12 | -22.5% | u | -1.7% | -26.6% | -3.1 | 51.8
COCC(=O)N/N=C\c1cccc(OC)c1OC/C=C/c1ccccc1 | -14.8%[46.1 µM] | -16.4% | u | -33.4% | -1.1 | 3.4
CC(C)N1CCC(N2CCN(Cc3ccc(-c4ccc(Cl)cc4)o3)CC2CCO)CC1 (stereo not drawn) | 3.16µM* | 3.98µM* | u | -15.1% | 1.8 | 7.2
O=C(CSc1nnc(COc2ccc(Cl)cc2)o1)N1c2ccccc2CCc2ccccc21 | u | 10µM* | u | 0.0% | -1.2 | -4.3
CCN(CC)c1ccc(/C=N/N=C(c2ccccc2)c2ccccc2)c(O)c1 | u | u | 10.3µM* | -17.8% | -1.8 | 18.1
O=C(CSC1=Nc2ccccc2C2CC=NN12)Nc1ccc2c(c1)OCO2 (stereo not drawn) | u | u | -1.9%[46.1 µM] | 20µM* | 16.3* | 9.7
Cc1cc([N+](=O)[O-])ccc1-c1ccc(C2Nc3ccccc3C(=O)N2O)o1 (stereo not drawn) | u | 11.2µM* | u | -28.2% | -1.6 | -20.1
Cn1cc(Cl)c(C(=O)OCC(=O)Nc2cccc(Cl)c2)n1 | -1.7%[46.1 µM] | -1.0% | u | 12.1% | -6.3 | 3.1
CCOC(=O)C1=C(COC(=O)/C=C/c2ccccc2F)NC(=O)NC1C (stereo not drawn) | x | -24.3% | x | -13.1% | x | x
Cc1ccc([C@@H]2C[C@H]3[C@@H](CN2S(=O)(=O)c2ccc(Cl)cc2)C(=O)C[C@@H](c2cccc4ccccc24)N3S(=O)(=O)c2ccc(C)cc2)cc1 | x | x | x | -18.3% | x | x
Cc1cc(C(=O)CSc2nnnn2C)c(C)n1-c1cccc(F)c1 | u | u | u | 10.2% | 40.1* | 121.6*
CCOC(=O)N1CCC(=NNc2nc3ccccc3s2)CC1 | 0.4% | -26.9% | x | -16.9% | 71.4* | 76.6*
CC(C)(C)C(=O)Nc1sc(-c2ccccc2)cc1C(=O)O | u | 6.8% | u | 16.5% | 41.3* | 111.9*
COc1ccccc1-c1nc(SCC(=O)N(C)c2ccccc2)c2c(=O)n(C)c(=O)n(C)c2n1 | 0.4%[46.1 µM] | 6.31µM* | -5.4% | -26.0% | -5.1 | -10.0
CCn1c(N)c(C(=O)NCCOC)sc1=S | 0.4% | 11.3% | -10.3% | -4.8% | 8.3 | 16.3
COCCC(=O)NC12CC3CC(CC(C3)C1)C2 | 5.6% | 0.2% | 32.3%[14.3 µM] | 25.2% | -2.3 | -6.6
Cc1cc(C(=O)CN2CCCC(C)C2)c(C)n1-c1ccc(F)cc1 (stereo not drawn) | 3.2% | -13.3% | 3.7% | 14.7% | 49.8* | 52.7*
CN(C(=O)c1ccc2c(=O)n3c(nc2c1)CCCCC3)c1ccccc1Cl | -0.4%[46.1 µM] | -5.6% | 1.9% | 24.3% | 18.9* | 24.3
COc1cc(/C=N/NC(=O)c2cccc([N+](=O)[O-])c2)cc(OC)c1O | x | 11.8% | x | 6.1% | -1.7 | 26.2
CCCC(=O)OCC(=O)c1[nH]c(C)c(C(C)=O)c1C | 1.1% | 18.8% | u | 33.7% | 35.3* | 49.3
Cc1ccc(-c2cc(-c3ccccc3C)[nH]n2)c(O)c1 | u | u | u | 18.1% | 39.8* | 42.2*
COC(=O)c1c(C)n(-c2ccc(OC)cc2)c2ccc(O)cc12 | u | 11.2µM* | u | -9.5% | -2.8 | -27.0
Cc1cc(C)cc(Oc2ccc(N)cc2)c1 | -13.4% | 2µM* | u | 8.1% | 9.3 | 12.2
CC1CCCC(NC(=O)COC(=O)Cc2ccsc2)C1C (stereo not drawn) | -5.2% | 15.2% | u | 1.9% | 1.9 | -15.8
